Measurements from PubChem BioAssay (Tox21).
Records with an inconclusive call do not appear. Where a call stands in place of a potency, no number is given. Active and inactive are the calls of the source. Calls follow the shape of the dose curve; as a rule, active = well fitted cell-killing curve with a large enough effect in the repeat runs; inconclusive = weak or mixed curves, or effect the other way; inactive = no such curve, though single readings can be large or run the other way.

Assay: qHTS assay to identify small molecule antagonists of the thyroid receptor (TR) signaling pathway - cell viability counter screen (AID 743064); also: nearly all actives have a fitted effect of over 50% in size
Settings: GH3.TRE-Luc viability, CellTiter-Fluor, 24 h; series mostly up to 70.3 µM
From the text: National Center for Advancing Translational Sciences [NCATS]
NIH Chemical Genomics Center [NCGC]
U.S. Environmental Protection Agency [EPA]
National Institutes of Environmental Health Sciences [NIEHS]
National Toxicology Program [NTP]
U.S. Food and Drug Administration [FDA]
Thyroid receptor (TR), a nuclear hormone receptor, plays an important role in development, proliferation, differentiation, metabolism, brain function, and cardiovascular system. […] To profile the Tox21 10K compound library in TR signaling, a cell-based GH3-TRE-Luc assay (GH3.TRE-Luc cell line, developed by the laboratory of Dr. Albertinka J. Murk, Wageningen University) was used to measure the inhibition of TR. GH3 (rat pituitary tumor) cells stably expressing a TR activity sensor consisting of two TR response elements and a luciferase reporter gene. The cytotoxicity of the Tox21 compound library against the GH3.TRE-Luc cell line was tested in parallel by measuring the cell viability using CellTiter-Fluor assay (Promega, Madison, WI) in the same wells.
Tox21 Assay Protocol Summary:
GH3.TRE-Luc cells were dispensed at 1500 cells/4 uL/well into 1536-well white solid bottom plates using a Multidrop Combi dispenser (Thermo Fisher Scientific Inc., Waltham, MA). After the assay plates were incubated at 37 C for 4 hours, 23 nL of library compound or DMSO controls was transferred to the assay plates by a pintool station (Kalypsys, San Diego, CA), followed by addition of 1 ul of T3 (1 nM, final concentration in the wells) to stimulate TR transactivation. The assay plates were incubated at 37 C for 23.5 h, and then 1 uL of CellTiter-Fluor reagent (Promega, Madision, WI) of measuring cytotoxicity was added to each well using a Bioraptr Flying Reagent Dispenser (FRD) workstation (Beckman Coulter, Indianapolis, IN, USA). The plates were incubated at 37C and 5% CO2 for additional 30 min, and fluorescence intensity was measured by a ViewLux plate reader (PerkinElmer, Shelton, CT).

Structure (SMILES) | Potency
CC1(C)Oc2ccc(C#N)cc2[C@@H](N2CCCC2=O)[C@@H]1O | inactive
CCCCCCCCCCCCCCCCCCOCCO | inactive
CN1CCOC(c2ccccc2)c2ccccc2C1 (stereo not given) | inactive
C=Cc1ccc(C(C)(C)C)cc1 | inactive
CCO | inactive
C[C@@H](O)C(=O)O | inactive
O=Cc1ccccc1Cl | inactive
O=[N+]([O-])c1c(Cl)cc(Cl)cc1Cl | inactive
Cc1c(N)cccc1Cl | inactive
C=CC/C=C/C | inactive
CC(=O)O[Si](C)(OC(C)=O)OC(C)=O | inactive
CC(=O)CCc1ccc(OC(C)=O)cc1 | inactive
CC(=O)CCC1=C(C)CCCC1(C)C | inactive
CC(C)NCC(O)c1ccc2ccccc2c1 (stereo not given) | inactive
CN1C[C@@H]2C[C@H]1CN2c1cc2c(cc1F)c(=O)c(C(=O)O)cn2C1CC1 | inactive
CC(=O)OCC(=O)Nc1cc(C#N)cc(NC(=O)COC(C)=O)c1Cl | inactive
CC(=O)OC1CCCCC1C(C)(C)C (stereo not given) | inactive
Cc1cc(-c2ccccc2)nnc1NCCN1CCOCC1 | inactive
CCC(=O)c1c(O)cc(O)cc1O | inactive
CC1CC(=O)CC(C)(C)C1 (stereo not given) | inactive

Structure (SMILES) | Potency
CC(CO)(CO)CO | inactive
COc1ccc(CCO)cc1 | inactive
[O]=[Mo](=[O])=[O] | inactive
CCOc1cccc(N)c1 | inactive
ONc1ccccc1 | inactive
CCC(C)C(C)=O (stereo not given) | inactive
OC[C@H]1O[C@@H](O[C@@H]2[C@@H](CO)O[C@](O)(CO)[C@H]2O)[C@H](O)[C@@H](O)[C@H]1O | inactive
CC(N)CCCC(C)(C)O (stereo not given) | inactive
COC(=O)CCCCC(=O)O | inactive
O=C=NCC1CCCC(CN=C=O)C1 (stereo not given) | inactive
N#Cc1ccccc1O | inactive
CCC(=O)CC | inactive
Cn1c(=O)c2c(ncn2CCO)n(C)c1=O | inactive
Fc1ccccc1 | inactive
CC/C=C\CCOC(=O)c1ccccc1O | inactive
CC1=C(C(=O)O)N2C(=O)[C@@H](NC(=O)[C@H](N)C3=CCC=CC3)[C@H]2SC1 | inactive
CCC[C@@H]1C[C@@H](C(=O)N[C@@H]([C@H]2O[C@H](SC)[C@H](O)[C@@H](O)[C@H]2O)[C@@H](C)O)N(C)C1 | inactive
C=CCOC(=O)CCCCCC | inactive
CC(=O)O[C@@H]1CC2CCC1(C)C2(C)C (stereo not given in full) | inactive
CCCCOC(=O)[C@H](C)O | inactive
